From PubChem BioAssay AID2314 (National Center for Advancing Translational Sciences (NCATS), 2010)
Screen size: about 300,000 compounds; about 37,000 (12%) were called active. This is one part of a sample in which actives are shown more often than they occur. Cut-off read from the data, not from the text of the source: active = max response mostly above about 13% (no sharp cut-off); inactive = mostly below about 14%.

Assay: Cycloheximide Counterscreen for Small Molecule Inhibitors of Shiga Toxin; note: read at 38.3 µM for the half of the compounds with a filed dose; 0% is about no effect
Conditions: cell reporter, cycloheximide protein synthesis inhibition counterscreen; hits give high values

SMILES | max response
Cc1nc(N2CCC(C)CC2)c2c(C)c(C(=O)Nc3cc(F)ccc3C)sc2n1 | 4.36% (inactive)
NS(=O)(=O)c1ccc(CCNC(=O)CNC(=O)Cc2ccccc2)cc1 | 4.6% (inactive)
O=C(c1ccc(Cn2cc([N+](=O)[O-])cn2)o1)N1CCCC1 | -2.92% (inactive)
COc1cccc(C(=O)Nc2nc3ccc(S(C)(=O)=O)cc3s2)c1 | 33.2% (active)
CN(C(=O)CSc1nncc2ccccc12)C1CCCCC1 | 30.4% (active)
O=C(CSc1nc(C2CC2)nc2ccccc12)Nc1ccc2c(c1)OCCO2 | 1.1% (inactive)
COc1ccccc1-c1nc(C#N)c(N2CCC(C(N)=O)CC2)o1 | -3.17% (inactive)
COc1ccccc1N=Nc1c(O)[nH]c(=S)[nH]c1=O | 18.5% (active)
O=C(CSCc1c(F)cccc1Cl)NCC1CCCO1 (configuration not stated) | 13.1% (inactive)
COc1ccc(CCNC(=O)c2ccco2)cc1 | 33% (active)
COc1ccc(C(=O)Nc2nncs2)c(OC)c1 | 34.6% (active)
Cc1c(C)c2c(OCC(=O)NCCCO)cc3c(c2oc1=O)CCC(C)(C)O3 | 0.89% (inactive)
COc1ccc(CC(=O)Nc2ccccc2NC(=O)c2ccco2)cc1OC | 6.8% (inactive)
Nc1nc(NCc2ccccc2)n(-c2ccccc2)n1 | -3.49% (inactive)
O=C(c1ccc2c(c1)OCO2)N1CCN(C(=O)c2ccco2)CC1 | -3.05% (inactive)
Cn1cccc1/C=N/NC(=O)c1ccc(OC(F)(F)C(F)F)cc1 | 38.1% (active)
CC(C)CNC(=O)COC(=O)/C=C/c1ccco1 | -2.86% (inactive)
Cc1ccc2nc(-c3ccncc3)cc(C(=O)Nc3ccc4c(c3)OCCO4)c2c1 | 7.28% (inactive)
COc1ccccc1-c1nnc(SCC(=O)N2CC(C)CC(C)C2)o1 (configuration not stated) | 1.31% (inactive)
CN(CC(=O)Nc1ccc(Cl)cc1)C(=O)CNC(=O)c1ccc2ccccc2c1 | 24.6% (active)
Cc1cccc(N2CCN(C(=O)/C=C/c3ccco3)CC2)c1C | 15.1% (active)
Cc1cc(/C=C2/NC(=O)NC2=O)c(C)n1-c1cccnc1 | 7.98% (inactive)
C/C(=C\C(=O)c1cccnc1)Nc1ccc(C)c(C)c1 | 29% (active)
O=c1[nH]c(=S)n(C2CC2)c(O)c1/C=N/N1CCOCC1 | -4.88% (inactive)
O=C(NN1C(=O)C2C(C1=O)C1C=CC2C12CC2)c1ccccc1Cl (configuration not stated) | 0.62% (inactive)

SMILES | max response
CN(C(=O)CN1C(=O)S/C(=C\c2ccccc2F)C1=O)C1CCS(=O)(=O)C1 (configuration not stated) | 0.582% (inactive)
O=C(Nc1nc(-c2cccnc2)cs1)c1ccccc1F | 45.8% (active)
CCOc1ccc(NC(=O)CN(C)CC(=O)Nc2cccc(Cl)c2C)cc1OCC | -1.94% (inactive)
CCC(=O)c1cc2c(cc1NC(=O)c1cccs1)OCCO2 | -4.08% (inactive)
COc1ccc(O)c(C(=O)c2cnc3onc(C(C)C)c3c2)c1 | 26.6% (active)
COc1ccccc1C1=Nc2cccc3cccc(c23)N1 | -1.72% (inactive)
Cc1cc(C(=O)CSc2nc(N)cc(=O)[nH]2)c(C)n1CCc1ccc(Cl)cc1 | 4.99% (inactive)
N=c1n(CCc2ccccc2)c2ccccc2n1Cc1ccccc1F | -8.79% (inactive)
c1ccc(-c2noc(-c3cccs3)n2)nc1 | 17.4% (active)
COc1cc(CNCc2ccc3c(c2)OCO3)c([N+](=O)[O-])cc1OC | 13.8% (active)
COc1ccc(C(=O)NNC(=S)NC(=O)c2ccccc2[N+](=O)[O-])cc1 | 2.1% (inactive)
CCCCC(=O)Nc1ccc(C(=O)NCCCn2ccnc2)cc1 | 3.08% (inactive)
COc1ccc(C)cc1NC(=O)C(Sc1ccccc1)c1ccccc1 (configuration not stated) | -3.77% (inactive)
C/C(=N\NC(=O)NC1CCCCC1)c1ccc(OC(F)F)cc1OC(F)F | 9.08% (inactive)
CCc1cccc(NC(=O)CCCN2C(=O)C(c3ccccc3)Oc3cccnc32)c1 (configuration not stated) | 11.2% (inactive)
Fc1ccc(Cn2nnnc2C(c2cccs2)N2CCCCCC2)cc1 (configuration not stated) | 0.541% (inactive)
CCOC(=O)CN(C)S(=O)(=O)c1ccc(-c2cc(C(=O)OC)sc2C(F)(F)F)cc1 | 4.79% (inactive)
CC1CCCCC1NC(=O)CO/N=C/c1ccc(OC(F)F)cc1 (configuration not stated) | 1.26% (inactive)
COc1ccc(C(C(=O)NCc2ccccc2)N(Cc2cccs2)C(=O)c2cnccn2)cc1 (configuration not stated) | 0.798% (inactive)
Cc1ccc(/C=C2\SC(=S)N(CCC(=O)Nc3ccc(O)cc3)C2=O)cc1 | 0.318% (inactive)
Cc1cc(=O)oc2cc(OCC3CC(c4ccccc4Cl)=NO3)ccc12 (configuration not stated) | 13.7% (inactive)
O=C(NCc1cccs1)c1ccc(CS(=O)Cc2ccccc2Cl)o1 (configuration not stated) | -1.19% (inactive)
Cc1ccc(SC(=O)COc2ccc(C)c(C)c2)cc1 | -5.87% (inactive)
O=C(CC1SCCNC1=O)Nc1ccc(Cl)c(Cl)c1 (configuration not stated) | 17.5% (inactive)
CC1CCC2CCCCC2N1C(=O)c1cc([N+](=O)[O-])cc([N+](=O)[O-])c1 (configuration not stated) | 10.4% (inactive)

SMILES | max response
COC(=O)c1nn(-c2cccc(Cl)c2)ccc1=O | 4.96% (inactive)
CNc1ccc(NC(C)=O)cc1[N+](=O)[O-] | -1.59% (inactive)
CNC(=O)c1sc(NCc2ccccc2OC)nc1C | -3.72% (inactive)
O=C(NCCc1ccccn1)c1cccnc1Oc1ccc(Cl)cc1 | 0.291% (inactive)
O=S(=O)(NC1CCCCC1N1CCN(c2ccccc2F)CC1)c1ccccc1 (configuration not stated) | 7.38% (inactive)
CN(C)c1ccc(C2N(C)C(=O)c3ccccc3N2C)cc1 (configuration not stated) | -2.11% (inactive)
Cc1ccc(NC(=O)O/N=C/c2cccc([N+](=O)[O-])c2)cc1 | 40.6% (active)
O=C(NCC(=O)N(Cc1cccs1)C(C(=O)NC1CCCCC1)c1ccco1)c1cccs1 (configuration not stated) | -2.31% (inactive)
Cc1cccc(NC(=S)NCCc2ccc(Cl)cc2)c1C | 17.3% (active)
c1ccc(-c2cc3c(NCC4COc5ccccc5O4)ncnc3s2)cc1 (configuration not stated) | 9.76% (inactive)
CCc1nnc(NC(=O)C2CC(=O)N(c3ccc4c(c3)OCCO4)C2)s1 (configuration not stated) | 6.49% (inactive)
Cc1ccccc1OCC(=O)Nc1ccc(S(=O)(=O)N2CCOCC2)cc1 | 4.38% (inactive)
CCOC(=O)Nc1ccc2c(c1)N(C(=O)CCCl)c1ccccc1[S@]2=O | 4.2% (inactive)
NC(=O)C1CCN(C(=O)/C(=C/c2ccco2)NC(=O)c2ccccc2)CC1 | -1.45% (inactive)
Cc1ccc(NC(=O)CSc2nn3c(=O)c(C)nnc3s2)cc1Cl | 8.05% (inactive)
CC(C)C(c1nnnn1C1CCCCC1)N1CCN(C(=O)c2ccco2)CC1 (configuration not stated) | -3.08% (inactive)
CCCCC(CC)CNC(=O)C(=O)C1C(=O)Nc2ccccc21 (configuration not stated) | 15.4% (inactive)
CN(C)CCN(C(=O)C1CCCCC1)c1nc2cc3c(cc2s1)OCO3 | 15.2% (inactive)
Cc1ccc(Nc2nc(N)nc(CSc3nnc(C)s3)n2)cc1 | 34.9% (active)
C/C=C/c1ccc(OCCCCN2CCC(C)CC2)c(OC)c1 | 0.514% (inactive)
O=C(Cn1nc([N+](=O)[O-])nc1Br)NC1CCCCC1 | -4.71% (inactive)
CC(=O)Nc1ccc(NC(=O)[C@@H](NC(=O)c2cccc(C)c2)C(C)C)cc1 | -5.14% (inactive)
COc1ccc(S(=O)(=O)NCCCCOc2ccc(Cl)cc2)cc1 | -3.02% (inactive)
CC(C)CC(CCc1ccccc1)OS(N)(=O)=O (configuration not stated) | 2.53% (inactive)
Cc1ccc(C)c(S(=O)(=O)N2CCN(C(=O)Nc3ccccc3)CC2)c1 | -1.4% (inactive)

SMILES | max response
Cc1nc2ccc(N3CCN(C)CC3)cc2nc1C | 40.7% (active)
Cc1ccc(S(=O)(=O)N(CC(=O)NCCSC2CCCCC2)c2ccccc2F)cc1 | -3.31% (inactive)
COc1ccc(CNC(=O)CN(Cc2ccc(Cl)cc2)S(C)(=O)=O)cc1 | -2.61% (inactive)
O=C(NCCc1ccccc1)c1ccc(OCCOc2ccccc2)cc1 | 0.57% (inactive)
Cc1nnsc1C(=O)NCc1c(F)cccc1Cl | 8.44% (inactive)
CC1CCN(C(=S)NC2CC3CCC2C3)CC1 (configuration not stated) | -2.5% (inactive)
CC(C)N(C(=O)Cn1cc(S(=O)(=O)CC(=O)N2CCOCC2)c2ccccc21)C(C)C | 2.9% (inactive)
CSc1nnc2ccc(-c3ccc(C)cc3)nn12 | 8.85% (inactive)
CCOC(=O)N1CCN(c2c(NCCN3CCN(c4ccccc4F)CC3)c(=O)c2=O)CC1 | -2.33% (inactive)
Clc1ccc(-c2csc(-c3ccncc3)n2)cc1 | 49.1% (active)
CCn1cc(S(=O)(=O)c2cccc(C)c2)c(=O)c2cc(F)c(N3CCN(C)CC3)cc21 | -2.21% (inactive)
CC(=O)Nc1ccc(NC(=O)c2ccc3c(c2)C(=O)N(c2ccccc2C)C3=O)cc1 | -2.35% (inactive)
c1ccc2sc(NN=C3CCCC3)nc2c1 | 38.7% (active)
Cc1ccc(C(=O)N/C(=C\c2cccs2)C(=O)NCCc2ccccn2)cc1C | 31.4% (active)
N#Cc1ccc(C(=O)Nc2cccc3cccnc23)c(F)c1 | -0.854% (inactive)
CCCCc1ccc(NC(=S)NCCCN2CCOCC2)cc1 | 12% (inactive)
C#CC(CCN1CCCCC1)(OC)c1ccccc1 (configuration not stated) | -1.93% (inactive)
COCCN(C(=S)Nc1cccc(Cl)c1C)C(C)c1ccco1 (configuration not stated) | 5.55% (inactive)
COCCCn1c(Cc2csc(Nc3cccc(Cl)c3)n2)nnc1SCC(=O)OC1CCCCC1 | 1.16% (inactive)
Cc1cc(Cl)ccc1C(=O)C1CCCN(C(=O)CCN2CCCO2)C1 (configuration not stated) | -2.88% (inactive)
CC(C)(C)c1ccc(Cn2nnc3c(=O)[nH]c(C4CCCN(C(=O)c5ccco5)C4)nc32)cc1 (configuration not stated) | 4.58% (inactive)
Cc1cc(S(=O)(=O)NCc2ccccn2)c(Cl)cc1Cl | -3.82% (inactive)
